# System: Plasmodium falciparum NF54-HGL (transmission to Anopheles stephensi)
# Assay: percentage of barcode signal found in uninfected mosquitoes (transmission-blocking activity); higher = stronger blocking of transmission to mosquito, active = 80 or more
# Settings: 10 µM; gametocyte preincubation time 24 h; readout time post-feed 8 days
# Description: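 The mixture was fed to Anopheles stephensi in 96-well plates as blood meals tagged with DNA-barcoded Asaia bacteria. Eight days later, mosquitoes were classed infected or uninfected by luminescence (mean + 5 SD of unfed controls). Barcodes were quantified by Luminex MagPlex-TAG in the pooled uninfected and infected Asaia cultures, background-corrected, and the score is % of barcode signal in uninfected mosquitoes = 100*Iu/(Iu+Ii).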
row,Structure (SMILES),percentage of barcode signal found in uninfected mosquitoes
1,CC(C)(C)C(O)C(Oc1ccc(-c2ccccc2)cc1)n1cncn1 (centres undefined),-1.02% (inactive)
2,Cc1nn(Cc2ccccc2)c(Cl)c1C(=O)NC1CCCCCC1,2.01% (inactive)
3,CC1COC(Cn2cncn2)(c2ccc(Oc3ccc(Cl)cc3)cc2Cl)O1 (centres undefined),19.1% (inactive)
4,Nc1c2c(nc3sc4c(c13)CCCC4)CCCC2,42% (inactive)
5,CO/C=C(/C(=O)OC)c1ccccc1Oc1cc(Oc2ccccc2C#N)ncn1,69.5% (inactive)
6,CC1(C)OB(O)c2ccc(C3=NOC(c4cc(Cl)c(F)c(Cl)c4)(C(F)(F)F)C3)cc21 (centres undefined),-4.84% (inactive)
7,CCc1nn(C)c(C(=O)NCc2ccc(Oc3ccc(C)cc3)cc2)c1Cl,25.8% (inactive)
8,Cc1cc(C2=NOC(c3cc(Cl)c(F)c(Cl)c3)(C(F)(F)F)C2)ccc1C(=O)NCc1ccc2c(c1)C(C)(C)OB2O (centres undefined),43.3% (inactive)

# Same assay, conditions: 20 µM; gametocyte preincubation time 24 h; readout time post-feed 8 days
row,Structure (SMILES),percentage of barcode signal found in uninfected mosquitoes
1,Cc1nn(C)c(C)c1NS(=O)(=O)c1c(Cl)cc(-c2ccnc(N3CCNCC3)c2)cc1Cl,48.9% (inactive)
2,O=C1O[C@@H](COc2ccon2)CN1c1cc(F)c(C2=CCN(Cc3ccccc3)CC2)c(F)c1,29.7% (inactive)
3,CO/N=C(\C(=O)OC)c1ccccc1CO/N=C(\C)c1cccc(C(F)(F)F)c1,83.6% (active)
4,Cc1cccc(C(=O)Nc2ccnc(N(C)C3CCN(CC(C)C)CC3)c2)c1,46.4% (inactive)
5,CO[C@@H]1CN(c2ccc(C#CC3(O)CN4CCC3CC4)c(Cc3ccccc3)n2)C[C@H]1O (some centres undefined),43% (inactive)
6,O=C1O[C@@H](CO)CN1c1cc(F)c(C2=CCN(Cc3ccccc3)CC2)c(F)c1,0.248% (inactive)

# From the supplement of paper PMC8726507
